# rTrxR1 inhibitor: inhibitors of rat thioredoxin reductase 1 | recombinant rTrxR1, NADPH fluorescence consumption, selenite substrate | 390,000 compounds, 1% hits | Potency, µM (top dose mostly 114 µM), for inactives: top-dose activity change, negative = inhibition, most hits filed as inhibitors; also: % is scaled to controls: 0 for no effect and ±100 for the full control effect; nearly all actives have a fitted effect of over 65% in size
# Target sequence (O89049 whole entry, looked up): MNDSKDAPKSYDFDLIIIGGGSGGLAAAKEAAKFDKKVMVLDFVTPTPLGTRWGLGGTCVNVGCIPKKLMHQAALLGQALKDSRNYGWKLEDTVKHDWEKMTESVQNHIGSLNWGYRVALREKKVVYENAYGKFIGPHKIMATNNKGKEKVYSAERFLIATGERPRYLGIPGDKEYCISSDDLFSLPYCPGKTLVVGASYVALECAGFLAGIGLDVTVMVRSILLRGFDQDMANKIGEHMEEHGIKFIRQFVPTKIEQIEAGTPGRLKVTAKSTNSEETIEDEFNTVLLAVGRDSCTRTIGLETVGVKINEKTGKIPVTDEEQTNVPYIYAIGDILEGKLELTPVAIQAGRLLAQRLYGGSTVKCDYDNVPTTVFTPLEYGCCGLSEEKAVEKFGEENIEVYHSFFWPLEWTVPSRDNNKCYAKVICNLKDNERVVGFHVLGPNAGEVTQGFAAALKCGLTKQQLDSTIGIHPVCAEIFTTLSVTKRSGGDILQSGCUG
#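 Rat TrxR1 (90 nM in the dispensed reagent) was pre-reduced with 400 uM NADPH for 5 min at room temperature, then incubated with compound for 15 min. After 400 uM selenite was added, NADPH fluorescence (Ex 340/Em 450 nm) was followed for 8 min.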
# TrxR1 substrate: rat thioredoxin reductase 1 substrate activity. 390,000 compounds, 0.01% hits. AID 588456. Potency, µM (top dose mostly 114 µM), for inactives: at the top dose activity change, negative = substrate turnover. purified TrxR1 substrate turnover, NADPH consumption readout. O89049; also: % is scaled to controls: 0 for no effect and ±100 for the full control effect; nearly all actives have a fitted effect of over 50% in size
#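 Rat TrxR1, dispensed at 90 nM, was prereduced with 400 uM NADPH (final) for 5 min at ~22 deg C, then incubated with compound 15 min before 400 uM selenite. A first-read NADPH fluorescence drop versus no-compound background flagged substrates.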
# IDH1 R132H inh: blocks human mutant IDH1 R132H enzyme | IDH1-R132H enzyme, NADPH consumption, diaphorase/resazurin fluorescence | Potency, µM (top dose mostly 76.6 µM), for the others: at the highest dose activity change, negative = inhibition, hits mostly inhibitors | O75874 | 390,000 compounds, 0.093% hits | AID 602179; also: % is scaled to controls: 0 for no effect and ±100 for the full control effect; nearly all actives have a fitted effect of over 65% in size
#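 IDH1-R132H (0.5 ug/mL) preincubated 30 min with compound, then NADPH (0.016 mM) and alpha-KG (2 mM) added; 80 min at RT, pH 7.5. Remaining NADPH coupled via diaphorase/resazurin to fluorescence (540/590 nm); concentration-response curves normalized to no-enzyme control.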
# A549 viability: kills or reduces viability of A549 cells in Nrf2 counter-screen; A549 ARE-Fluc cells, CellTiter-Fluor viability, 18-24 h; Potency, µM (highest dose often 46 µM), without a hit: top-dose activity change, negative = cytotoxicity, most hits filed as inhibitors; 390,000 compounds, 0.16% hits; also: % is scaled to controls: 0 for no effect and ±100 for the full control effect
#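 A549 ARE_Fluc cells in 5% FBS OPTI-MEM were exposed to compounds in concentration-response for 18-24 h at 37 deg C. Viability was read by CellTiter-Fluor fluorescence (Ex 405/Em 525) after 30 min, before the luciferase read.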
# Mito fusion act: inhibitors of mitochondrial division or activators of mitochondrial fusion; S. cerevisiae fusion-defective mutant growth rescue, CellTiterGlo 48 h; 320,000 compounds, 0.23% hits; Potency, µM (top dose mostly 46.1 µM), for inactives: top-dose growth rescue (activation), hits mostly activators; also: % of control where 0% means no effect; nearly all actives have a fitted effect of over 45% in size
#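 Compounds are tested for their ability to restore growth of mitochondrial fusion-defective yeast strains at non-permissive 37C in YPEG medium over 48 hours. Viability is quantified by luciferase luminescence.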
# Nrf2 inh: inhibitors of Nrf2 signaling; Potency, µM (titrated, usually from 46 µM), for the others: top-dose activity change, negative = inhibition, actives largely listed as inhibitors; 360,000 compounds, 2.1% hits; A549 ARE-Fluc reporter, luciferase luminescence, 18-24 h; also: % is scaled to controls: 0 for no effect and ±100 for the full control effect; nearly all actives have a fitted effect of over 60% in size
#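 In this cell-based qHTS, ARE-driven firefly luciferase in A549 cells reports Nrf2 activity; the luminescent signal after BugLite lysis is the measured value, with a prior CellTiter-Fluor read for cell health.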
# * = called active by the depositor; ? = inconclusive; · = not tested or not shown; [ ] = another dose, or the depositor's remark. An excerpt weighted towards active compounds, which were near 3.1% of everything screened. Calls follow the shape of the dose curve; as a rule, active = well fitted curve in the direction sought with a large enough effect; inconclusive = small, poorly fitted or top-dose-only effect, or another doubt; inactive = no such curve, though single readings can be large; an effect the other way counts as inactive or inconclusive. Potency is read from the fitted curve at half-maximal effect.
SMILES,rTrxR1 inhibitor,TrxR1 substrate,IDH1 R132H inh,A549 viability,Mito fusion act,Nrf2 inh
Cc1cc(C(=O)CSc2nc(N)cc(N)n2)c(C)n1CCc1ccc(F)cc1,2%,0%,1%,-19%,-1%,15µM*
CCOC(=O)N1CCC(NC(=O)c2ccc3c(c2)N(Cc2ccc(C)cc2)CCS3)CC1,119%[57.1 µM],56%[57.1 µM],-5%,-1%,-3%,-26%
O=C(c1ccc([N+](=O)[O-])o1)N1CCN(c2nc3c(Cl)cccc3s2)CC1,40µM*,-8%,8%,?,24%,?
COCCCNC(=O)C1CCN(C(=O)c2cc3sccc3n2Cc2ccc(Cl)cc2)CC1,2%,-1%,17%,-15%,·,?
O=C(c1ccoc1)N1CCC2(CC1)Oc1ccc(Cl)cc1C(=O)C21CC(c2ccc(Cl)cc2)=NO1 (stereo not drawn),-3%,-1%,-6%,2%,4%,0%
COc1cc(OC)c(C2Nc3cccc4cccc(c34)N2)c(OC)c1,29%,87%,19%,?,3%,?
Cc1cc(NC(=O)c2cncc(Br)c2)ccc1NC(=O)c1cc2ccccc2o1,6%,14%,-7%,?,-1%,13µM*
COC(=O)CCSc1cc(NCCOC(C)=O)c([N+](=O)[O-])c2nonc12,44%[0.0914 µM],-20%,1%,?,7%,-15%
COc1cc2c(C(=O)NCc3ccc(C)o3)cn(CC(C)C)c(=O)c2cc1OC,20µM*,-9%,2%,9%,6%,-1%
COc1ccnc(Oc2ccccc2)c1C(=O)N/C=N/OCc1ccccc1,1%[57.1 µM],-1%[57.1 µM],-4%,5%,18%,-5%
c1ccc(CN2CCC(CNc3ncnc4ccccc34)C2)cc1 (stereo not drawn),-2%[2.29 µM],2%[57.1 µM],4%,-13%,·,21µM*
O=C(Cc1ccc(Br)cc1)NO,8%,5%,·,·,·,·
COc1ccc(CCNC2=C(Cl)C(=O)N(CCc3ccc(OC)c(OC)c3)C2=O)cc1OC,22%,14%,2%,-9%,-1%,?
Cc1cc(O)c(C(c2cccc(F)c2)N2CCC(C)CC2)c(=O)n1Cc1ccco1 (stereo not drawn),-29%[57.1 µM],-4%[57.1 µM],-9%,14%,·,·
O=C1CSC(=S)N1N=Cc1ccccc1O,0%[11.4 µM],10%[11.4 µM],-3%,-4%,·,-8%
c1ccc2c(c1)NCC1CCCN21 (stereo not drawn),79µM*,-9%,8%,-4%,-11%,5%
Cc1ccc(Cl)cc1N1CCN(C(=O)c2cn(C3CCCCC3)c(=O)c3c2c2ccccc2n3C)CC1,28%,14%,-4%,-3%,·,-6%
O=C(CC1C[C@H](C(=O)N2CCCCC2)[C@@]2(CCc3ccccc3)c3[nH]c4ccccc4c3CCN2C1=O)NCc1ccco1 (stereo partly drawn),20%,-3%,-21%,-23%,·,?
CC(=O)Nc1ccc(NC(=O)c2nc(S(=O)(=O)Cc3cccc(C)c3)ncc2Cl)cc1,10µM*,3%,2%,?,-6%,?
NC(=O)COc1ccc2cc(-c3ccccc3)c(=O)oc2c1,?,309%,-13%,1%,3%,1%
O=C(/C=C\c1ccco1)Nc1nc(-c2ccc3ccccc3c2)cs1,-4%,4%,-1%,14%,11%,15µM*
CCOc1ccc(C(=O)Nc2ccc(NC(=O)c3ccco3)c(Cl)c2)cc1Cl,37%,42%,9%,?,-1%,21µM*
Cc1nn(C(C)C(=O)NC2CCCCC2)c(=O)c2c1sc1ccccc12 (stereo not drawn),4%,11%,-2%,?,·,-11%
Cc1ccc(S(=O)(=O)CC2CSc3nc(N)cc(=O)n32)cc1 (stereo not drawn),8%,5%,-3%,-13%,6%,-11%
COc1ccc(Br)cc1CNC(=O)c1nn(-c2ccc(C)cc2)c(=O)c2c1c1ccccc1n2C,10%,-2%,4%,-9%,·,-16%
CC(C)CNc1ncnc2oc(-c3ccco3)c(-c3ccco3)c12,?,11%,·,-14%,·,16µM*
Cc1ccc(NC(=O)CSc2ncnc3ccccc23)cc1S(=O)(=O)N1CCCCC1,25%[57.1 µM],9%[57.1 µM],1%,?,?,15µM*
CN(C)c1ccc(/C=C/c2ccc3cc(N(C)C)ccc3n2)cc1,14%,-2%,·,·,·,·
CCCCN(c1ccccc1)S(=O)(=O)c1ccc2c(c1)CC(C)N2C(=O)C1CC1 (stereo not drawn),13%,-4%,0%,-7%,·,?

# Source: PubChem (National Center for Advancing Translational Sciences (NCATS))
